Screens: PubChem, National Center for Advancing Translational Sciences (NCATS)
Compounds with a hit are over-represented: about 19% of the library has one in this group of screens.
TDP1 cell CPT: growth inhibition of DT40 Tdp1-/-;hTDP1 cells with camptothecin (screen for TDP1 inhibitors). chicken DT40 Tdp1-/-;hTDP1 cells + 20 nM CPT, ATP luminescence, 48 h. Potency, µM (doses to about 46.2 µM), most hits filed as inhibitors. 420,000 tested, 12% active; note: nearly all actives have a fitted effect of over 55% in size
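Cell growth measured by CellTiter-Glo luminescence after a minimum 48 h, 37 C compound exposure with 20 nM CPT in Tdp1-knockout DT40 cells stably expressing hTDP1, seeded 400/well; qHTS titration format.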
TGFb SMAD3 inh: blocks TGF-b signaling; 410,000 tested, 1.2% active; HepG2 CAGA-GFP TGF-b/SMAD3 reporter, GFP fluorescence, 18 h; TGF-beta stimulated, 500 pg/mL final; Potency, µM (titrated, usually from 46.1 µM), actives largely listed as inhibitors; AID 588855; note: nearly all actives have a fitted effect of over 65% in size
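Using HEPG2 CAGA-GFP reporter cells at 1000 cells/well, we pinned test compounds, stimulated with recombinant TGF-beta (500 pg/mL final) and measured total well GFP after 18 h.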
HepG2 viability: kills HepG2 cells in TGF-b inhibitor counter-screen. Potency, µM (top dose mostly 46.1 µM), actives largely listed as cytotoxic. 410,000 tested, 0.76% active. AID 588856. HepG2 CAGA-GFP viability, ATP luminescence, 18 h
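CellTiter-Glo luminescence gave cytotoxicity after 18 hours at 37 degrees C. The cells were HepG2 CAGA-GFP in 1% FBS DMEM, stimulated with 500 pg/mL TGF-beta after compound addition. %Activity was normalised to no-cell wells (complete cell-killing) and DMSO (no toxicity), and curves were fitted and classified.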
TDP1 inh: inhibitors of human tyrosyl-DNA phosphodiesterase TDP1; Q9NUW8; recombinant TDP1, AlphaScreen DNA substrate cleavage; Potency, µM (series often up to 130 µM), actives largely listed as inhibitors; 350,000 tested, 0.28% active; note: nearly all actives have a fitted effect of over 40% in size
Target sequence (Q9NUW8 whole entry, looked up): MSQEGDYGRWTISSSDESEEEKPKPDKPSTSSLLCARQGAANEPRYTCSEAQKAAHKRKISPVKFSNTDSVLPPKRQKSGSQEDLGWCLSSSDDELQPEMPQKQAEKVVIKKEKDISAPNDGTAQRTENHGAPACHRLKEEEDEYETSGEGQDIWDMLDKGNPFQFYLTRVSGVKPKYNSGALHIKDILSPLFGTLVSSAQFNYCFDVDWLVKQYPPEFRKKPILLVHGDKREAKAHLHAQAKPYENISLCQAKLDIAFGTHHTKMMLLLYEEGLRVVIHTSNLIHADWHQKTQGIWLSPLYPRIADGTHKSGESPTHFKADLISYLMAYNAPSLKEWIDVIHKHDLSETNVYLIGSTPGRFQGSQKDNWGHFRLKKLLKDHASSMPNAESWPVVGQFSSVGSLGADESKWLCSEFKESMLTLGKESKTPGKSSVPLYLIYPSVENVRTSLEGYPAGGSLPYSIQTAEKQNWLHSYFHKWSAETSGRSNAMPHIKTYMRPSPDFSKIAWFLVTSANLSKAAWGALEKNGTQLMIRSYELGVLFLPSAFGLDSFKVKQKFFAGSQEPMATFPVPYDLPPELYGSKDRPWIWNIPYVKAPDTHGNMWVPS
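Enzyme-compound mixtures sat 15 min at room temperature, followed by a 5 min reaction with 15 nM final substrate and 10 min with AlphaScreen beads. Recombinant human Tdp1 was used at 1 nM final.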
IL-1B inflam inh: inflammasome signaling inhibition, IL-1 beta readout; THP-1 LPS/ATP IL-1B secretion, AlphaLISA, 16 h; active compounds read low; activity change, % at 57.5 µM; 360,000 tested, 4.7% active; AID 743279; in the data active = activity change below about -50%; inconclusive = mostly about -30% to -49%
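THP-1 cells pretreated 1 hr with compounds (up to 57.5 uM final), then stimulated with LPS (250 ng/mL final) plus ATP (1.25 mM final); secreted IL-1B measured by AlphaLISA after 16 hr, decreased signal indicating inhibition.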
TDP1 cell noCPT: qHTS for Inhibitors of human tyrosyl-DNA phosphodiesterase 1 (TDP1): qHTS in cells in absence of CPT. DT40 Tdp1-/- hTDP1 cells, no CPT, ATP luminescence, 48 h. Potency, µM (series often up to 46.2 µM), usual class: inhibitors. 420,000 tested, 15% active; note: nearly all actives have a fitted effect of over 55% in size
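Readout: luminescence from CellTiter-Glo after 30 min in the dark at RT. Cells: DT40 Tdp1-/- with stable hTDP1, 400/well. Exposure: compounds alone, ≥48 hr, 37 °C.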
Large screens that a line does not name were inactive. Unless noted, calls come from the whole dose curve; as a rule, active = well fitted curve in the direction sought with a large enough effect; inconclusive = small, poorly fitted or top-dose-only effect, or another doubt; inactive = no such curve, though single readings can be large; an effect the other way counts as inactive or inconclusive.

COc1ccccc1CNC(=O)C(=O)NCC(c1cccnc1)N1CCN(c2ccccc2)CC1 (stereo not given)	TDP1 cell CPT inconclusive, TDP1 cell noCPT inconclusive (no result: IL-1B inflam inh)
CCc1ccccc1N(C)C(=O)c1cn(CC(C)C)c(=O)c2cc(OC)c(OC)cc12	TDP1 cell CPT 10µM, TGFb SMAD3 inh inconclusive, TDP1 cell noCPT 10µM (no result: IL-1B inflam inh)
COc1ccc(NC(=O)c2ccco2)c2ccccc12	none (no result: TDP1 inh)
CCOC(=O)C1CCN(C(=O)c2ccc3c(c2)sc2nc(-c4ccc(OC)cc4)cn23)CC1	TDP1 cell CPT 23.1µM, TGFb SMAD3 inh inconclusive, TDP1 cell noCPT 23.1µM (no result: IL-1B inflam inh)
COc1ccc(C(=O)CC(=O)c2ccc(F)cc2)cc1	IL-1B inflam inh -52.6, TDP1 cell noCPT inconclusive (no result: TDP1 inh)
Cc1ccc(CN2CCCn3nc(C(=O)NCCC(C)C)cc3C2=O)cc1	none (no result: IL-1B inflam inh)
COc1ccc(C2=Nn3c(nnc3-c3cccc(OC)c3OC)SC2)cc1	none (no result: TDP1 cell CPT, TGFb SMAD3 inh, HepG2 viability, IL-1B inflam inh, TDP1 cell noCPT)
COc1ccc(C(CC(=O)N2CCCC2)c2c(OC)cc(OC)c3c(-c4ccccc4)cc(=O)oc23)cc1 (stereo not given)	TDP1 cell CPT inconclusive, TGFb SMAD3 inh inconclusive, TDP1 inh 7.9µM, TDP1 cell noCPT 16µM
C=CCn1c(CSCc2ccc(C)cc2)nnc1SCC(=O)NCc1ccccc1	TDP1 cell noCPT inconclusive
CCOC(=O)c1cnc2ccc(OCC)cc2c1N1CCN(c2ccccc2F)CC1	TDP1 cell CPT 16µM, TGFb SMAD3 inh 11µM, TDP1 cell noCPT 12µM (no result: IL-1B inflam inh)
CC1=C(C(=O)OCCNC(=O)c2ccccc2O)C(c2ccccc2[N+](=O)[O-])C(C(=O)OCC2CCCO2)=C(C)N1 (stereo not given)	TDP1 cell CPT 18.4µM, TGFb SMAD3 inh inconclusive, IL-1B inflam inh -57.9, TDP1 cell noCPT 18.4µM
CCOC(=O)c1ccc(NS(=O)(=O)c2ccc3[nH]c4c(c3c2)CCCCC4)cc1	TGFb SMAD3 inh inconclusive, HepG2 viability 25µM (no result: TDP1 cell CPT, IL-1B inflam inh, TDP1 cell noCPT)
Cc1ccccc1OCC(=O)N/N=C/c1cn(C)c2ccccc12	none (no result: TDP1 inh)
O=C(Cn1cc(S(=O)(=O)Cc2ccccc2F)c2ccccc21)Nc1ccc(F)c(Cl)c1	TDP1 cell CPT inconclusive, TGFb SMAD3 inh inconclusive, TDP1 cell noCPT inconclusive (no result: IL-1B inflam inh)
O=C(Nc1cccc(Cl)c1Cl)c1ccncc1	IL-1B inflam inh -51
O=C(Oc1ccc(OC(=O)c2ccco2)c(S(=O)(=O)c2ccc(Cl)cc2)c1)c1ccco1	TDP1 cell noCPT 16µM
CC(C)c1nn2c(=O)cc(COC(=O)c3ccc(NC(=O)COc4ccccc4)cc3)nc2s1	none (no result: IL-1B inflam inh)
CC(C)=CCn1c2ccc(NC(=O)NCc3ccc(F)cc3)cc2c(=O)n1C	TDP1 cell CPT 2.06µM, TDP1 cell noCPT 1.64µM (no result: TDP1 inh)
CC(C)c1ccc(NC(=O)CSC2=Nc3ccccc3C3=NC(CC(=O)NCc4ccco4)C(=O)N23)cc1 (stereo not given)	TDP1 cell CPT inconclusive, TDP1 cell noCPT inconclusive (no result: IL-1B inflam inh)
CC(C)OC(=O)C[C@H](NC(=O)OC(C)(C)C)c1ccccc1	none (no result: TDP1 cell CPT, TGFb SMAD3 inh, HepG2 viability, IL-1B inflam inh, TDP1 cell noCPT)
C=CCn1c(-c2ccc(C)cc2)nc2ccccc21	TDP1 cell CPT 15µM, TDP1 cell noCPT 21µM
Cc1ccc(NC(=O)CSc2nc3ccccc3n2CC(=O)N(C)C2CCCCC2)cc1C	TDP1 cell CPT inconclusive, TDP1 cell noCPT 18µM (no result: IL-1B inflam inh)
O=C(NCSc1ccccc1)c1ccccc1	TDP1 cell CPT inconclusive
C/C(=N/NC(=O)c1cccs1)c1cccs1	none
Cc1ccc(-n2nnnc2C(Cl)c2nnnn2-c2ccc(C)cc2)cc1	TDP1 cell CPT 15µM, TGFb SMAD3 inh inconclusive, IL-1B inflam inh -59, TDP1 cell noCPT 8.2µM
CCOC(=O)c1cnc2ccc(OCC)cc2c1NCc1ccccc1	TDP1 cell CPT 5.8µM, TGFb SMAD3 inh inconclusive, IL-1B inflam inh inconclusive, TDP1 cell noCPT 6.5µM
NCCC[C@@H](CC(=O)N[C@@H]1CCNC[C@H]1C(=O)N[C@H](CC(=O)N[C@@H](CCC(=O)O)CC(=O)O)Cc1ccccc1)NC(=O)C[C@H](Cc1c[nH]c2ccccc12)NC(=O)[C@@H]1CNCC[C@H]1N	none (no result: TDP1 cell CPT, TGFb SMAD3 inh, HepG2 viability, IL-1B inflam inh, TDP1 cell noCPT)
N#C/C(=C\c1ccc(O)cc1)C(=O)NCc1ccccc1	TDP1 cell CPT inconclusive, IL-1B inflam inh -63.2 (no result: TDP1 inh)
CSCCC(NC(=O)c1ccccc1Cl)C(=O)NNC(=O)c1ccncc1 (stereo not given)	none
CCOC(=O)c1ccc(NC2=CC(c3ccc(O)c(OCC)c3)N(c3ccc(C(=O)OCC)cc3)C2=O)cc1 (stereo not given)	TDP1 cell CPT 13µM, TDP1 cell noCPT 13µM (no result: IL-1B inflam inh)
CCN1C(=O)[C@H]2[C@@H](c3ccc(-c4ccc(C(C)=O)cc4)c(OC)c3)N3CCCC[C@@]3(C(=O)OC)[C@H]2C1=O	TDP1 cell CPT 23.1µM, TDP1 cell noCPT 16.4µM
O=S1(=O)CCOCCCN1Cc1ccc(F)cc1	TDP1 cell noCPT inconclusive (no result: TDP1 inh, IL-1B inflam inh)
CC(C)c1ccc(Nc2nnc(SCC(=O)NCC3CCCO3)s2)cc1 (stereo not given)	TDP1 cell CPT inconclusive, TGFb SMAD3 inh inconclusive, TDP1 cell noCPT 16µM
